A selection: hits, their analogues and other compounds. The true share with any hit is near 8.9%.
KB-3-1 tox – KB-3-1 parental cell cytotoxicity. Potency, µM (top dose mostly 46.1 µM), usual class: cytotoxic. 400,000 compounds, 1.4% hits. KB-3-1 viability, CellTiter-Glo ATP luminescence, 72 h. AID 1347075; also: potency is read from the fitted curve at half-maximal effect; % is scaled to controls: 0 for no effect and ±100 for the full control effect; nearly all actives have a fitted effect of over 60% in size
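Screening of KB-3-1 cells (DMEM, 10% FBS, phenol-red free) ran from lowest to highest compound concentration; after 72 h at 37 °C viability was read luminescently and curves fitted.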
DRD3 antagonist – D3 dopamine receptor (human) antagonism. P35462. D3R cells, DiscoveRx beta-arrestin luminescence, antagonist mode; stronger effect = lower value. max response, negative = inhibition, %. 360,000 compounds, 2.5% hits; in the data active = max response below about -50%; inconclusive = no clear call, values can overlap the other calls; also: % is scaled to controls: 0 for no effect and ±100 for the full control effect
Target sequence (P35462 whole entry, looked up): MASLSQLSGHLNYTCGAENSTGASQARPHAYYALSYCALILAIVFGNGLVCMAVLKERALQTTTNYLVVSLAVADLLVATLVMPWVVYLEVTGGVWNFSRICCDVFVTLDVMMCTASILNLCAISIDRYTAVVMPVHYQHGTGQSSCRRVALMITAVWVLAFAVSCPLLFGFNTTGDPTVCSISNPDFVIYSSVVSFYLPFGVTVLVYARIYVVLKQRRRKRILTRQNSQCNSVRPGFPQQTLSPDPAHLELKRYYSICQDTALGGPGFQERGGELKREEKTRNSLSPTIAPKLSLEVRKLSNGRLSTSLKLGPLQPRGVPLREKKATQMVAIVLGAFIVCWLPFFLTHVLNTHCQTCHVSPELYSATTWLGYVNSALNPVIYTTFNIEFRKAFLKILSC
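Cells plated overnight at 1500 cells/well, then exposed to library compounds with dopamine controls for 90 minutes at 37 degrees C. DiscoveRx reagent added for 30–60 minutes at room temperature; luminescence read, quantitative HTS format.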
KB-V1 MDR tox – kills drug-selected multidrug resistant KB-V1 cells | KB-V1 MDR cells viability, CellTiter-Glo, 72 h | Potency, µM (titrated, usually from 46.1 µM), most hits filed as cytotoxic | 400,000 compounds, 3.4% hits | AID 1347076; also: potency is read from the fitted curve at half-maximal effect; % is scaled to controls: 0 for no effect and ±100 for the full control effect; nearly all actives have a fitted effect of over 60% in size
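qHTS viability screen in drug-selected KB-V1 MDR cells: 72 h compound treatment at 37 degrees C, ATP luminescence end point.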
MCF10A rereplic – induces DNA re-replication in MCF 10a normal breast cells. Potency, µM (highest dose often 46.1 µM), for inactives: at the highest dose activity, positive = re-replication, hits mostly activators. MCF 10A DNA re-replication, Hoechst nuclear intensity, 48 h. AID 624296. 350,000 compounds, 2.9% hits; also: potency is read from the fitted curve at half-maximal effect; % of control where 0% means no effect; nearly all actives have a fitted effect of over 50% in size
D3 ag – D3 dopamine receptor (human) agonism | AID 652048 | 410,000 compounds, 0.58% hits | D3R DiscoveRx beta-arrestin cells, luminescence, 90 min | P35462 | max activation, %; in the data active = max activation above about 30%; also: 0% is about no effect
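Agonist-mode cell screen: cells plated at 1500/well and incubated overnight at 37 °C, then exposed to library compounds for 90 min at 37 °C. Detection reagent was added for 30–60 min at room temperature, and luminescence was read.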
SW480 rereplic – induces DNA re-replication in SW480 colon adenocarcinoma cells. SW480 DNA re-replication, Hoechst DNA content imaging, 48 h. Potency, µM (doses to about 46.1 µM), without a hit: at the highest dose re-replication activation, usual class: activators. 340,000 compounds, 1.8% hits. AID 624297; also: potency is read from the fitted curve at half-maximal effect; % of control where 0% means no effect; nearly all actives have a fitted effect of over 55% in size
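DNA re-replication was detected as more nuclei of elevated Hoechst intensity after 48 hr exposure to compound (23 nL pinned per well of 250 cells).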
* marks the source's active call; other numbers are inactive results. Unless noted, calls follow the shape of the dose curve; as a rule, active = well fitted curve in the direction sought with a large enough effect; inconclusive = small, poorly fitted or top-dose-only effect, or another doubt; inactive = no such curve, though single readings can be large; an effect the other way counts as inactive or inconclusive.

O=C(N/N=C/c1ccsc1)c1cc(-c2ccncc2)nc2ccccc12 was read as KB-3-1 tox 2.59µM*, DRD3 antagonist 5.0, KB-V1 MDR tox 8.2µM*, MCF10A rereplic 9.2µM*, D3 ag -4.3 and SW480 rereplic 7.31µM*.
Screening Cc1cc(=O)c2ccccc2[nH]1 returned KB-3-1 tox inactive, DRD3 antagonist 4.0, KB-V1 MDR tox inactive, MCF10A rereplic -1.0%, D3 ag -5.6 and SW480 rereplic 1.6%.
`COc1ccc(OC)c(C(=O)CSc2ncc3c(n2)-c2ccccc2N(Cc2ccccc2C)S3(=O)=O)c1` gave KB-3-1 tox inactive, KB-V1 MDR tox inconclusive and D3 ag 1.7.
O=C(C[n+]1cccc2cccc(O)c21)c1ccc(Cl)cc1 was read as KB-3-1 tox inactive and KB-V1 MDR tox inactive.
For COc1ccccc1CCNC(=O)Cc1c(C)c2ccc(O)cc2oc1=O the results were KB-3-1 tox inactive, KB-V1 MDR tox inactive and D3 ag 1.1.
`CC(C)(CO)NCc1cccs1` gave KB-3-1 tox inconclusive, DRD3 antagonist 11.3, KB-V1 MDR tox inactive, MCF10A rereplic 1.3%, D3 ag 1.1 and SW480 rereplic 1.3µM*.
For COc1ccc(-c2c(C#N)c(SCC(=O)c3cc4ccccc4oc3=O)nc(C)c2C(=O)Nc2ccccc2)cc1 the results were KB-3-1 tox 18.4µM*, DRD3 antagonist -5.4, KB-V1 MDR tox inconclusive, MCF10A rereplic 5.17µM*, D3 ag 6.0 and SW480 rereplic 20.6µM*.
CCc1ccc(C(=O)NC2=NC(c3ccccc3F)CC(=O)N2)cc1 (centres undefined) was read as KB-3-1 tox inactive, KB-V1 MDR tox inactive and D3 ag 2.6.
N#Cc1c(-c2ccccc2)nc(SCC(=O)N2c3ccccc3Sc3ccccc32)[nH]c1=O was read as KB-3-1 tox inactive, DRD3 antagonist -3.6, KB-V1 MDR tox inactive, MCF10A rereplic 20.6µM*, D3 ag -7.5 and SW480 rereplic 9.5%.
Screening COCCNC(=O)CSc1nc2cc(OC)c(OC)cc2c(=O)n1Cc1ccc(OC)cc1 returned KB-3-1 tox inactive, DRD3 antagonist 11.3, KB-V1 MDR tox 2.59µM*, MCF10A rereplic 14.0%, D3 ag -2.6 and SW480 rereplic 7.5%.
`O=C1NC(c2cccc(OCc3ccccc3)c2)Nc2ccccc21` (centres undefined) gave KB-3-1 tox 0.581µM*, DRD3 antagonist 1.4, KB-V1 MDR tox 0.651µM*, MCF10A rereplic 2.31µM*, D3 ag 2.9 and SW480 rereplic 1.84µM*.
`O=C(Nc1cccc(F)c1)Nc1nnc([C@@H]2C[C@H](O)[C@@H](CO)O2)s1` gave KB-3-1 tox inactive, DRD3 antagonist 21.5, KB-V1 MDR tox inactive and D3 ag 4.0.
Screening COc1ccc(-c2nc(S(=O)(=O)c3ccccc3)c(NCCCN3CCOCC3)o2)cc1 returned KB-3-1 tox inactive, DRD3 antagonist -56.9*, KB-V1 MDR tox inactive, MCF10A rereplic -1.4%, D3 ag -5.3 and SW480 rereplic -0.5%.
COc1ccc(N2CCN(c3nc4ccc(C)cc4n4nnnc34)CC2)cc1 was read as D3 ag 73.3*.
COc1cc(C(=O)NCCOc2cc(C)ccc2C(C)C)cc(OC)c1OC was read as KB-3-1 tox inconclusive, DRD3 antagonist 24.3, KB-V1 MDR tox 16.4µM*, MCF10A rereplic inconclusive, D3 ag 9.8 and SW480 rereplic inconclusive.
Cc1ccc2cc(C#N)c(N3CCN(C)CC3)nc2c1 was read as KB-3-1 tox inactive, DRD3 antagonist -81.8*, KB-V1 MDR tox inactive, MCF10A rereplic 3.1%, D3 ag -19.3 and SW480 rereplic -1.8%.
Screening CCCN(CCC)C(=O)Cn1c(=O)n(-c2ccc(OC)cc2OC)c(=O)c2c3c(sc21)CCC3 returned KB-3-1 tox inactive, KB-V1 MDR tox inactive and D3 ag 7.2.
CCCCN(CC)CCNC(=O)C1c2cc(OC)c(OC)cc2C(=O)N2CCc3ccccc3C12 (centres undefined) was read as KB-3-1 tox inactive, DRD3 antagonist -76.3*, KB-V1 MDR tox inactive, MCF10A rereplic -3.8%, D3 ag 2.9 and SW480 rereplic 0.0%.
Screening O=C(CN1C(=O)COc2ccc(S(=O)(=O)N3CCOCC3)cc21)N1CCN(c2ccccc2)CC1 returned KB-3-1 tox inactive, KB-V1 MDR tox inactive and D3 ag 2.1.
Screening O=C(c1cc(-c2ccccc2)nc2ccccc12)N1CCN(c2ccccn2)CC1 returned KB-3-1 tox inconclusive, DRD3 antagonist 7.3, KB-V1 MDR tox inconclusive, MCF10A rereplic inconclusive, D3 ag 6.1 and SW480 rereplic 0.7%.
Screening O=C(c1ccccc1)C1CN(c2ccccc2)CC1c1ccc(Cl)cc1 (centres undefined) returned KB-3-1 tox inactive, DRD3 antagonist -10.0, KB-V1 MDR tox inactive, MCF10A rereplic 1.0%, D3 ag -7.3 and SW480 rereplic -4.9%.
`COC(=O)c1c(NC(=O)C2c3ccccc3Oc3ccccc32)sc2c1CCC(C(C)(C)C)C2` (centres undefined) gave KB-3-1 tox inactive, KB-V1 MDR tox inactive and D3 ag -5.5.
`N#Cc1c([N+](=O)[O-])cc([N+](=O)[O-])cc1S(=O)(=O)Cc1ccccc1` gave KB-3-1 tox 23.1µM*, DRD3 antagonist -102.3*, KB-V1 MDR tox inconclusive, MCF10A rereplic inconclusive, D3 ag -13.6 and SW480 rereplic 5.17µM*.
For COc1ccc(C2c3c(-c4ccccc4)n[nH]c3C(=O)N2c2ccc(C(=O)O)cc2)c(OC)c1 (centres undefined) the results were KB-3-1 tox inactive, KB-V1 MDR tox inconclusive and D3 ag 6.8.
Screening Cc1ccc2[nH]c(-c3ccccc3)cc(=O)c2c1 returned KB-3-1 tox 0.291µM*, DRD3 antagonist -5.8, KB-V1 MDR tox inconclusive, MCF10A rereplic inconclusive, D3 ag -23.7 and SW480 rereplic inconclusive.
COc1cc(C(=O)COC(=O)c2cc([N+](=O)[O-])ccc2N2CCOCC2)ccc1OC(F)F was read as KB-3-1 tox 20.6µM*, DRD3 antagonist 17.9, KB-V1 MDR tox inconclusive, MCF10A rereplic 10.2%, D3 ag 3.3 and SW480 rereplic -2.0%.
For O=C(Cc1ccccc1)N1CCc2ccccc21 the results were KB-3-1 tox inactive, DRD3 antagonist 13.2, KB-V1 MDR tox inconclusive, MCF10A rereplic 6.9%, D3 ag -8.6 and SW480 rereplic -4.8%.

Source: PubChem
